Reference: the OligoGym collection

target: RBM28; test: pooled miR-30 sensor sort-seq; sequence = guide strand; conditions: shRNA

Going from TTTTGAACTGAACAAAACCAAA to TTATATTGTTCGACCAGCTGGT, the sensor-assay potency score (higher = more potent) rises from -1.7 to 0.168.

TCCACTAGTAGCACTCAGCAGC gave a sensor-assay potency score (higher = more potent) of -1.24.

target: RBM38; test: as above; conditions: shRNA

First: TGGTACTGCACGAAAGTGGTGC
Second: TTAACTTCTTGCTTTCAGGTTT
The sensor-assay potency score (higher = more potent) of the first is lower: -0.732 for the first, 0.295 for the second.

Compared with TAGCTGTAGCCCACGAAGCTGG, TATGGGTACTGGTCATAGGTGG is higher in sensor-assay potency score (higher = more potent): -1.08 for the first, -0.624 for the second.

Compared with TTCGGGTCTTTGCAAGCCCTCT, TACTGGTCATAGGTGGCCGGTG is higher in sensor-assay potency score (higher = more potent): -1.39 for the first, -1.24 for the second.

Compared with TTGGTGAACGTGGTGTCCTTCT, AAGATCTTGGTGAACGTGGTGT is higher in sensor-assay potency score (higher = more potent): -0.339 for the first, 0.0778 for the second.

First: ACGAAGATCTTGGTGAACGTGG
Second: TAAACAGTCCATTAACTTCTTG
The sensor-assay potency score (higher = more potent) of the first is lower: -1.06 for the first, -0.519 for the second.

Compared with AAACAGTCCATTAACTTCTTGC, TCGAAGTACTTCCTGAGCGAGG is lower in sensor-assay potency score (higher = more potent): 0.128 for the first, -1.24 for the second.

target: RBM45; test: as above; conditions: shRNA

First: TACTATAATAATCTTGTTCAGA
Second: TATTACTATAATAATCTTGTTC
The sensor-assay potency score (higher = more potent) of the first is lower: -0.469 for the first, -0.451 for the second.

First: TTCATCTTCAACATCTCGGTGA
Second: TTTGAGGCAACTGTGATCCAGA
The sensor-assay potency score (higher = more potent) of the first is higher: 0.811 for the first, -0.334 for the second.

Going from TGGAAGTACAACATCTGTCTGG to TTTATTTTTAGGTTCAGCCAAG, the sensor-assay potency score (higher = more potent) falls from -0.0344 to -0.905.

Compared with TTGAATAAGGATCTCGTTGAAC, TTCTTCATCTTCAACATCTCGG is higher in sensor-assay potency score (higher = more potent): -0.518 for the first, 0.279 for the second.

Going from TAAAATACTGAACCACTCCATG to TATATCTTCTAATACGTCTAAA, the sensor-assay potency score (higher = more potent) rises from -0.914 to -0.714.

TAAATTGTTGCTGACTTGGGTT showed a sensor-assay potency score (higher = more potent) of 0.143.

target: RBMX; test: as above; conditions: shRNA

Going from TATCTCTTCCACGTGATACAGG to TATCCGTCACGTGAGCTGCTGT, the sensor-assay potency score (higher = more potent) rises from -1.23 to -0.783.

Going from TCGACTTCCACCATATCCGTCA to TAGTATCACGAGAACTTGGGTA, the sensor-assay potency score (higher = more potent) rises from -0.253 to -0.18.

Going from ATATCCACCGTCATCCATGTGT to TATCGCTATATCCTCTTGATGG, the sensor-assay potency score (higher = more potent) falls from -0.304 to -1.

First: TCTCTATCGCTATATCCTCTTG
Second: TCCACTGCTACTGCGAACTGGT
The sensor-assay potency score (higher = more potent) of the first is lower: -1.36 for the first, -0.729 for the second.

First: TACCACTTTCAAATGATGGTTT
Second: TACAGGAGCTCTTCCTCCCATT
The sensor-assay potency score (higher = more potent) of the first is higher: -0.141 for the first, -1.19 for the second.

Compared with TCTATCGCTATATCCTCTTGAT, TTTCTTGTCTGCCAACCCGATC is lower in sensor-assay potency score (higher = more potent): -0.479 for the first, -1.65 for the second.
